# Results as given in PubChem BioAssay AID1117308 (National Center for Advancing Translational Sciences (NCATS), 2015).
# The list shows a part of the results. The source made the active and inactive calls. Calls follow the shape of the full dose curve.
# Conditions: Ebola pseudovirus entry assay, ratio channel
SMILES,AC50,outcome
COc1ccccc1OCCNCC(O)COc1cccc2[nH]c3ccccc3c12 (centres undefined),17.2 µM (active),
CCN(CC)CCCC(C)Nc1ccnc2cc(Cl)ccc12 (centres undefined),15.3 µM (active),
CO[C@H]1C[C@@H]2CC[C@@H](C)[C@@](O)(O2)C(=O)C(=O)N2CCCC[C@@H]2C(=O)O[C@H]([C@@H](C)C[C@@H]2CC[C@H](O)[C@H](OC)C2)CC(=O)[C@H](C)C=C(C)[C@@H](O)[C@@H](OC)C(=O)[C@H](C)C[C@H](C)C=CC=CC=C1C,,inactive
CCCCN(CCCC)CCC(O)c1cc2c(Cl)cc(Cl)cc2c2cc(C(F)(F)F)ccc12 (centres undefined),13.7 µM (active),
CN(C(=O)CN(CCO)CC(=O)N(C)C(C)(C)Cc1ccccc1)C(C)(C)Cc1ccccc1,6.11 µM (active),
CO[C@]12CC[C@@]3(C[C@@H]1[C@](C)(O)C(C)(C)C)[C@@H]1Cc4ccc(O)c5c4[C@@]3(CCN1CC1CC1)[C@H]2O5,9.87 µM (active),
CCCC(C(=O)OCCN(CC)CC)(c1ccccc1)c1ccccc1,4.85 µM (active),
Clc1ccc(C(Cn2ccnc2)OCc2ccsc2Cl)c(Cl)c1 (centres undefined),13.7 µM (active),
CC[C@]1(O)C[C@@H]2CN(CCc3c([nH]c4ccccc34)[C@@](C(=O)OC)(c3cc4c(cc3OC)N(C)[C@H]3[C@@](O)(C(=O)OC)[C@H](OC(C)=O)[C@]5(CC)C=CCN6CC[C@]43[C@@H]65)C2)C1,0.137 µM (active),
